Only some compounds are listed: those with a hit (about 1.1% of all), similar ones and a draw of the others.
PrPC TRFRET: reduces human prion protein on the cell surface; actives 0.43% (n = 370,000); inhibition, % at 13.8 µM; cell surface PrPC, TR-FRET read-out; P04156; AID 720596; in the data active = inhibition above about 24%; also: 0% = median of the test wells and 100% = reference compound wells
PrP 5UTR inh: suppresses PrP 5' UTR mRNA reporter expression; inhibition, % (test concentration not listed); actives 0.35% (n = 340,000); AID 488862; cell-based PrP 5' UTR mRNA reporter, plate reader; in the data active = inhibition above about 52%; also: 0 = median of the neutral control wells
MazEF act: activators of E. coli MazEF toxin-antitoxin RNase | activation, % at 20 µM | actives 0.32% (n = 350,000) | FAM/BHQ RNA-DNA oligo cleavage fluorescence, 5 h | P0AE70 | AID 504720; in the data active = activation above about 50%
BJeLR viability: kills HRASV12-expressing BJeLR cells; inhibition, % (no concentration beside the values); BJeLR (HRASV12) viability, CellTiter-Glo ATP luminescence, 48 h; actives 0.17% (n = 300,000); AID 1554; in the data active = inhibition above about 50%
PrPC TRFRET cf: confirmation of inhibitors of cell surface human prion protein. inhibition, % at 13.8 µM. shares compounds with PrPC TRFRET. cell surface PrPC level, TR-FRET. actives 65% (n = 1,500); in the data active = inhibition above about 25%
LD9 cytotox: counter-screen for PrPc inhibitors: cytotoxicity in LD9 cells; actives 29% (n = 1,500); inhibition, % at 13.8 µM; luminescence viability; shares compounds with PrPC TRFRET; in the data active = inhibition above about 9.5%
The depositor's hits bear a star; · = no result shown.

SMILES	PrPC TRFRET	PrP 5UTR inh	MazEF act	BJeLR viability	PrPC TRFRET cf	LD9 cytotox
COc1cccc(/C=N/Nc2nc(Nc3ccc([N+](=O)[O-])cc3)nc(N3CCCC3)n2)c1O	0.7	23.8	-25.0	12.6	·	·
CC1CN(c2ccc(Cl)cc2)c2nc3c(c(=O)[nH]c(=O)n3C)n2C1 (stereo not drawn)	37.7*	0.5	7.9	-7.0	2.5	-2.6
CC1(Cc2ccc(Cl)c(Cl)c2)C(=O)Nc2ccc(S(=O)(=O)NC3CCCCC3)cc21 (stereo not drawn)	15.8	·	·	·	·	·
CCC(=O)N1CCN(c2ccc(NC(=O)c3ccc([N+](=O)[O-])o3)cc2Cl)CC1	38.5*	-65.0	6.0	10.9	21.2	96.7*
CCCCN1CCc2c(c3ccccc3n2Cc2ccccc2)C1	-1.3	5.7	-12.6	7.8	·	·
COc1cccc(C(NC(C)=O)c2ccc3cccnc3c2O)c1 (stereo not drawn)	40.8*	30.7	1.4	22.1	33.0*	44.3*
COc1ccc(N2CCN(CCCNC(=O)COc3ccc(F)cc3)CC2)cc1	-9.5	·	·	·	·	·
O=C(NCc1ccccc1)[C@H]1CCCN1C(=O)[C@H]1CCCN1C(=O)c1cccc2ccccc12	-4.3	·	·	·	·	·
Cc1cc(C)nc(SCC(=O)Nc2ccnc3ccccc23)n1	45.7*	-42.8	-8.7	22.5	43.2*	16.3*
CCOC(=O)[C@@]12CCCC3=C1N(CCC3)C(=O)[C@H]2CC(=O)N1CCC(c2ccccc2)CC1	6.8	·	·	·	·	·
NS(=O)(=O)c1ccc(NC(=O)CSc2ccc3ccccc3n2)cc1	36.2*	0.3	12.4	7.6	43.4*	-0.5
CCc1nnc(NC(=O)CCC(=O)N2CCN(Cc3cc(F)ccc3OC)CC2)s1	4.2	-12.6	2.1	2.3	·	·
CC(Oc1ccccc1)C(=O)NC1C(=O)N2C1SC(C)(C)C2C(=O)O (stereo not drawn)	-8.6	-18.4	-13.1	1.9	·	·
C[C@@H](CO)N(CCc1cn(Cc2ccccc2)nn1)S(=O)(=O)c1ccccc1Br	-4.4	·	·	·	·	·
COc1ccc(C=NNC(=O)Cc2cc(=O)[nH][nH]2)c(OC)c1	-5.8	·	·	·	·	·
O=C(NCc1ccccc1Cl)C1CCC(CNS(=O)(=O)c2cccc3cccnc23)CC1 (stereo not drawn)	39.1*	·	·	·	49.6*	0.5
COC(=O)c1ccccc1NC(=O)CSc1nc(C)cc(C)n1	1.8	-5.1	-2.6	3.3	·	·
CCN(CC)C(=O)Cn1cc(C(=O)C(=O)N2CCc3ccccc32)c2ccccc21	53.4*	-25.8	2.9	1.2	13.3	-2.1
c1ccc(Cc2cnc(N3CCN(Cc4ccc5c(c4)OCCO5)CC3)nc2)cc1	10.0	·	·	·	·	·
Cc1ccc(SC2=C[C@@]3(O)CC[C@@H](O)[C@@](Sc4ccc(C)cc4)(C2=O)[C@H]3O)cc1	27.0*	·	·	·	19.6	-9.0
CC(C)CNC(=O)OCc1cn(Cc2cccc(F)c2F)nn1	-0.1	·	·	·	·	·
CC(C)(C)c1ccc(S(=O)(=O)Nc2ccc(Cc3ccncc3)cc2)cc1	28.4*	-15.8	6.5	-2.4	44.1*	6.7
COC(=O)c1cc2c(c3c4cc(C)ccc4n(S(=O)(=O)c4ccccc4)c13)C(=O)N(Cc1ccc(C(F)(F)F)cc1)C2	1.1	·	·	·	·	·
CCCC(=O)NC(c1ccccc1)c1ccc2cccnc2c1O (stereo not drawn)	23.4	19.5	8.0	26.1	·	·
O=C1CCCN1C(=O)CSc1ccc2ccccc2n1	41.4*	-21.1	-2.3	·	52.2*	0.6
SMILES	PrPC TRFRET	PrP 5UTR inh	MazEF act	BJeLR viability	PrPC TRFRET cf	LD9 cytotox
O=C(NCc1ccc(Cl)cc1)c1cccc(NC(=O)c2ccccc2)c1	31.5*	-6.0	-1.0	-26.2	27.3*	-1.6
CCOc1ccc(-n2nc3c(=S)[nH]nc(C)c3c2C)cc1	91.9*	-4.6	-6.2	5.8	124.9*	-4.4
C[C@@H]1CN(c2ccc(N3CCNC[C@H]3C)cc2C#N)C[C@H](C)O1	-7.5	·	·	·	·	·
Cc1[nH]c2ccccc2c1/C=N/Nc1nc2ccccc2[nH]1	29.9*	-31.8	27.0	-3.9	6.3	11.8*
Oc1cc2c(cc1O)C1c3ccc(O)c(O)c3OCC1(O)C2 (stereo not drawn)	41.5*	-4.6	263.9*	·	55.5*	-0.9
O=c1c2ccccc2ncn1-c1ccc(Cl)cc1[N+](=O)[O-]	-29.0	-11.2	-2.8	-3.3	·	·
COC(=O)c1cc2c(c3c4cc(OC)ccc4n(S(=O)(=O)c4ccccc4)c13)C(=O)N(C)C2	6.4	·	·	·	·	·
CCC(Sc1ccc2nnc(-c3ccc(F)cc3)n2n1)C(=O)O (stereo not drawn)	38.0*	-15.6	3.6	10.9	57.7*	-7.6
CC1CC(N(C(=O)c2ccc(Cl)cc2)c2ccccc2)c2ccccc2N1C(=O)c1ccco1 (stereo not drawn)	24.5*	-27.2	7.6	-0.8	13.2	-2.6
NC(=O)Nc1ccc(C(=O)OCC(=O)N(Cc2ccccc2)C2CCS(=O)(=O)C2)cc1 (stereo not drawn)	-2.7	-34.5	-5.9	-2.9	·	·
COC(=O)[C@]1(CC(C)C)NC=C(C(=O)c2ccccc2)[C@@H]1c1cccc(C(F)(F)F)c1	3.4	·	·	·	·	·
COc1ccc(NC(=O)Nc2ccc3c(c2)C(=O)N([C@H](C)CO)C[C@H](C)[C@@H](CN(C)C(=O)Nc2ccc(C(F)(F)F)cc2)O3)cc1	13.4	-21.9	-7.2	·	·	·
COc1ccc(NC(=O)CSc2nnc(-c3cccc(O)c3)o2)cc1	-1.0	-57.5	8.1	-10.5	·	·
O=c1[nH]c(=O)n(Cc2ccco2)c2c1C(C(F)(F)F)(C(F)(F)F)N=C(Cc1ccccc1)N2	56.4*	-15.5	9.9	4.7	46.6*	8.2
CC[C@H](CO)Nc1nc(Nc2cccc(Cl)c2)c2ncn(C(C)C)c2n1	24.7*	2.5	6.9	-2.6	19.8	11.3*
Cc1ccc(-n2nc3c(SCCN4CCOCC4)nnc(C)c3c2C)cc1	33.1*	0.8	-13.1	-20.8	56.0*	-4.2
O=C(N[C@H](C(=O)N1CCC[C@H]1C(=O)NCc1ccccc1)C1CCCCC1)c1ccc(Cl)cc1Cl	2.7	·	·	·	·	·
N#CC1=C(N)Oc2cc(O)ccc2C1c1ccccc1 (stereo not drawn)	4.7	8.5	4.1	1.7	·	·
COC(=O)C1=C(C)N(CC(C)C)C(=S)NC1c1cccc(Br)c1 (stereo not drawn)	7.6	·	·	·	·	·
Cc1cc(Br)cn2c(Cc3ccccc3)c(-c3ccco3)nc12	35.5*	·	·	·	50.3*	-2.8
CC1(Cc2cccc(F)c2)C(=O)Nc2ccc(S(=O)(=O)NC3CCCCC3)cc21 (stereo not drawn)	35.8*	·	·	·	8.1	-3.5
Oc1ccc(Cc2ncc(C(F)(F)F)cc2Cl)cc1	-3.2	-5.2	-7.7	1.0	·	·
Cc1ccc(C(=O)N(Cc2ccco2)c2c(N)n(Cc3ccccc3)c(=O)[nH]c2=O)cc1	8.8	·	-3.1	·	·	·
Cc1cc(C)c(S(=O)(=O)NCc2ccc3c(c2)cc(C)n3C)c(C)c1	39.1*	4.0	11.7	-6.2	43.4*	-2.0
Brc1ccccc1/C=N/Nc1ccc2ccccc2n1	1.6	-100.9	-1.6	-2.0	·	·

Screens deposited in PubChem by several laboratories.
